Compound activity deposited in PubChem BioAssay by National Center for Advancing Translational Sciences (NCATS).
Only some compounds are listed: those with a hit (about 14% of all), similar ones and a draw of the others.
FBPA Giardia inh: Giardia lamblia aldolase inhibition; Potency, µM (titrated, usually from 59.6 µM), inactives show at the top dose activity, negative = inhibition, hits mostly inhibitors; AID 2451; purified Giardia FBPA; 290,000 tested, 0.71% active; A8B2U2; further: potency means the concentration at half of the fitted maximal effect; nearly all actives have a fitted effect of over 55% in size
Target sequence (A8B2U2 whole entry, looked up): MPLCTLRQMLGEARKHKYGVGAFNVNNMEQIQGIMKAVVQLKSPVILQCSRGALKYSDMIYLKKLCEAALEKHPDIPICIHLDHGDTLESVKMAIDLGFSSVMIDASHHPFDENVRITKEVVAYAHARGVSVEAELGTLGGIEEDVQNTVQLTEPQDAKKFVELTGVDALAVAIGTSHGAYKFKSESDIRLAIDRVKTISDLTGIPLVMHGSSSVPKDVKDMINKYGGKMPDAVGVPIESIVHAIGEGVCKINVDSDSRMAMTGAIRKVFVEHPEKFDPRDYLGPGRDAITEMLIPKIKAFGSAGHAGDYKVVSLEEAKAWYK
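Giardia FBPA (40 nM reagent) was preincubated 10 min at RT with compound (up to 57.5 uM final), then substrate plus GAPDH/TPI/NAD/arsenate coupling system with diaphorase/resazurin was added; resorufin fluorescence (525/598 nm) was read after 20 min.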
Sm TGR inh: inhibitors of Schistosoma mansoni thioredoxin glutathione reductase; purified TGR, DTNB reduction, TNB absorbance 405 nm; Potency, µM (series often up to 114 µM), without a hit: top-dose activity change, negative = inhibition, usual class: inhibitors; 360,000 tested, 3% active; further: potency means the concentration at half of the fitted maximal effect; nearly all actives have a fitted effect of over 60% in size
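Kinetic colorimetric format: TGR-catalysed, NADPH-driven DTNB reduction monitored via TNB absorbance. Enzyme dispensed at 20 nM; compound exposure 15 min at room temperature before reaction start.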
HCMV inh: blocks human cytomegalovirus replication; HFF cells, HCMV-luciferase reporter, 72 h; stronger effect = lower value; activity change, negative = inhibition, % at 57.5 µM; 410,000 tested, 4.5% active; in the data active means activity change below about -60%; inconclusive means no clear call, values can overlap the other calls; inactive means above about -39%
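Inhibition of viral replication was scored as loss of reporter luminescence in HFFs infected with HCMV-luciferase (MOI 1 PFU/cell) for 72 h; compounds tested at 2 doses, normalized to buffer and Salinomycin controls.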
Pf growth 96h: P. falciparum growth inhibition at 96 hours; P. falciparum luciferase reporter growth, 96 h; Potency, µM (highest dose often 28.7 µM), for the others: top-dose activity change, negative = inhibition, usual class: inhibitors; 320,000 tested, 6.9% active; AID 504834; further: potency means the concentration at half of the fitted maximal effect
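Two-generation exposure (96 h) targets delayed-death phenotype. Reporter parasites carrying integrated firefly luciferase, in red cells at 2% hematocrit and 0.05% parasitemia final, kept at 37 C, 5% CO2; luminescence loss indicates inhibition.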
Pf growth 48h: inhibits P. falciparum growth in the first generation, 48 h. AID 504832. 310,000 tested, 5.9% active. P. falciparum luciferase growth in erythrocytes, 48 h. Potency, µM (top dose mostly 28.7 µM), inactives show at the top dose activity change, negative = inhibition, hits mostly inhibitors; further: potency means the concentration at half of the fitted maximal effect
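In quantitative HTS format, infected erythrocytes bearing luciferase-reporter parasites were treated for a single generation at 37 C. Luminescence after adding detection reagent served as the growth measure.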
The depositor's hits bear a star; ? = inconclusive; nt = no result shown; ! = repeats disagree; [ ] = dose if it differs, or a comment. Unless noted, the call rests on the fitted dose curve; in most records, active means well fitted curve in the direction sought with a large enough effect; inconclusive means small, poorly fitted or top-dose-only effect, or another doubt; inactive means no such curve, though single readings can be large; an effect the other way counts as inactive or inconclusive. On the % scale 0 is the no-effect control and ±100 the full control effect.

SMILES | FBPA Giardia inh | Sm TGR inh | HCMV inh | Pf growth 96h | Pf growth 48h
COc1ccc(Cl)c(Cn2c(NCc3ccco3)nc3c2c(=O)n(C)c(=O)n3C)c1 | ? | 50µM* | -6 | nt | ?
O=C1CNc2cc(Cl)ccc2N1 | nt | nt | 3 | nt | nt
Cc1ccc(NC(=O)CNc2ccc(Cl)c(Cl)c2)cc1S(=O)(=O)N(C)C | -6% | 4% | -72* | ? | -4%
Cc1ccc(C(C#N)c2ccc(Cl)nn2)cc1 (centres undefined) | -8% | -5% | -39 | ? | ?
COc1ccc(CNc2ccnc(-c3ccccc3OC)n2)c(OC)c1 | 5% | nt | nt | nt | nt
COc1cccc(/C=N/N2CCN(Cc3ccccc3)CC2)c1O | 4% | -14% | 8 | 7.4µM* | 10%
COc1ccc(CC(=O)Nc2cccc(SC)c2)cc1OC | 0% | ? | -66* | -12% | -4%
Cc1cc2oc(C(=O)Nc3ccc(S(=O)(=O)Nc4nccs4)cc3)cc(=O)c2cc1Cl | 0% | 1% | -79* | 13µM* | 17%
COc1ccc(-c2csc3[nH]c(=S)n(-c4ccccc4)c(=O)c23)cc1OC | 16% | 7% | 7 | ? | -12%
Cc1ccc(C)c(NC(=O)CN(C)C(=O)c2ccc(-c3ccc(Cl)cc3)o2)c1 | nt | ? | -25 | 13µM* | 1.5µM*
O=C(NCCN1CCOCC1)c1ccc2c(c1)N(Cc1cccc(F)c1)C(=O)c1ccccc1S2 | -10% | ? | 0 | -13% | ?
Cc1ccccc1C(=O)Nc1cc(-c2ccc(Cl)cc2)nn1-c1ccccc1 | nt | 4% | -7 | nt | nt
O=C1/C(=C/c2ccc(F)cc2)SC(=S)N1CC(=O)N1CCCCC1c1cccnc1 (centres undefined) | nt | -10% | -83* | ? | -4%
COc1ccccc1NC(=O)C(C)N(C)Cc1ccc(Cl)s1 (centres undefined) | 7% | -2% | -38 | ? | 8.3µM*
COC(=O)c1ccc(N2C(=O)CC(N3CCN(c4ccccc4)CC3)C2=O)cc1 (centres undefined) | nt | nt | 27 | nt | nt
O=C1C=C(NCc2ccco2)CC(c2ccc(Cl)cc2)C1 (centres undefined) | -3% | -6% | -10 | -12% | -12%
CCOC(=O)c1cccn1C1C(=O)N(Cc2ccc(OC)cc2)c2ccccc21 (centres undefined) | nt | nt | -27 | nt | nt
O=C(Nc1ccc(CN2CCCCC2)cc1)Nc1ccc(Br)cc1Cl | 7% | 8% | -62* | 13% | ?
Cc1cc(Oc2cc(NN3CCCCC3)c([N+](=O)[O-])cc2[N+](=O)[O-])c(C(=O)c2ccccc2)cc1Cl | 0% | 9% | -12 | 8.3µM* | ?
O=C(CCc1nc(-c2ccccc2Cl)no1)Nc1cccnc1 | 12% | 0% | -19 | 0% | 14%
Cc1csc2nc(COc3cccc(NC(=O)c4ccccc4F)c3)cc(=O)n12 | nt | 7% | -13 | nt | nt
CNC(=S)N1N=C(c2ccc(C)cc2)CC1c1ccc(Cl)cc1 (centres undefined) | -2% | -12% | -6 | 8.3µM* | nt
COc1cc(C(=S)N2CCOCC2)ccc1OS(=O)(=O)c1ccc(Cl)cc1 | 6% | -18% | -19 | 10% | -4%
COc1cc(NC(=O)N(Cc2ccco2)C2CCN(C(C)=O)CC2)cc(OC)c1OC | nt | 12% | -25 | nt | nt
COc1ccc(NC(=O)c2ccc3c(c2)NC(=O)CS3)cc1S(=O)(=O)Nc1ccc(Br)cc1 | -27% | nt | -27 | -20% | -28%
SMILES | FBPA Giardia inh | Sm TGR inh | HCMV inh | Pf growth 96h | Pf growth 48h
Cc1cccc(NC(=O)Cn2c(=O)n(CCc3ccccc3)c(=O)c3sc4ccccc4c32)c1 | nt | 5% | -1 | nt | nt
O=C(O)c1ccccc1C(=O)OCCCCOC(=O)c1ccccc1C(=O)O | 17% | 7% | -1 | 15µM* | -5%
CC(C)NCC(O)c1ccc(N)c(C#N)c1 (centres undefined) | nt | nt | nt | 12µM* | -2%
Cc1[nH]c2ccccc2c1C(=O)C(C)OC(=O)c1ccc([N+](=O)[O-])o1 (centres undefined) | ? | ? | -6 | ? | 3.3µM*
Cc1ccc(-n2c(-c3ccc(Cl)cc3)c[n+]3c2CCC3)cc1 | 4% | 14% | -91* | 0.1µM* | 0.26µM*
O=S(=O)(c1cccc(-c2csc(-c3cccnc3)n2)c1)N1CCOCC1 | -5% | -3% | ? | ? | ?
O=C(CN1CCN(C(=O)c2ccc(-c3nc4ccccc4s3)o2)CC1)Nc1ccc(F)cc1 | nt | -5% | -2 | 13µM* | 12µM*
Cc1ccccc1-c1ccc2ncnc(-n3ccnc3)c2c1 | 9% | nt | nt | nt | nt
Cc1c(CNC(C)CCc2ccccc2)c(C(=O)O)c(C)n1Cc1ccc(F)cc1 (centres undefined) | nt | 0% | 0 | nt | nt
COc1cccc(CN2CC(C(=O)NCCc3ccc(C)o3)CCC2=O)c1 (centres undefined) | nt | 13µM* | -5 | ? | 10%
Cc1cc(C(=O)NCC(=O)OC(C)C(=O)N2CCOCC2)ccc1[N+](=O)[O-] (centres undefined) | nt | -1% | ? | 7.4µM* | ?
CCOC(=O)CSC1=NC(=O)/C(=C\c2ccc(OC(C)=O)cc2)S1 | -2% | 8.9µM* | 113 | 189% | 59%
Cc1cc2c(cc1C)NC(CC(=O)Nc1ccccc1)C(=O)N2 (centres undefined) | nt | -1% | -100* | nt | nt
COC(=O)c1ccc(CS(=O)(=O)c2ccc(F)cc2)o1 | -5% | 22µM* | -19 | 5.2µM* | -5%
COc1ccc(CN2CCC(Oc3cc(C(=O)NC4CC4)ccc3OC)CC2)c(O)c1 | nt | -2% | 2 | 31% | 2.3µM*
COc1ccc(/C=N/NC(=O)c2ccc(N)cc2)cc1Cn1cc([N+](=O)[O-])cn1 | -1% | -2% | -5 | 12µM* | 7%
CN1CC(=O)N(CC(=O)Nc2cccc(C#N)c2)c2ccccc2C1=O | nt | 5% | -3 | nt | nt
Cc1ccc([C@H]2C[C@H](n3cc(C4CC4)nn3)[C@@H](O)CN2C(=O)c2cccs2)cc1 | nt | nt | -19 | nt | nt
O=C(C1=C[C@@H](c2ccc3c(c2)OCO3)C[C@@H](OCCCCO)O1)N1CCOCC1 | -17% | 45µM* | -21 | ? | ?
CCOc1ccc(CCNC(=O)C2CCC(=O)N2CCc2ccccc2)cc1OCC (centres undefined) | 0% | -4% | -11 | 13µM* | nt
CCOC(=O)c1ccc(NC(=O)C2=C(C)C(=O)OC23CCCCCC3)cc1 | nt | 0% | 0 | nt | nt
CCN1CCN(c2ccc(S(=O)(=O)N3CCCCC3)cc2NC(=O)/C=C/c2ccc(F)cc2)CC1 | nt | -2% | -9 | ? | 10µM*
O=C(NCC(c1cccs1)N1CCOCC1)c1cn(-c2ccccc2)nc1-c1ccc(F)cc1 (centres undefined) | nt | -3% | ? | ? | ?
COc1ccc(N=C2c3ccccc3-c3ccc([N+](=O)[O-])cc32)cc1 | nt | nt | -9 | nt | nt
CCOC(=O)[C@H](CCc1ccccc1)N[C@@H](C)C(=O)N1C(C(=O)O)C[C@@H]2CCC[C@@H]21 (some centres undefined) | nt | -18% | ? | 15% | -9%
